From PubChem
Marburg entry inh = blocks Marburg virus binding to or entry into cells | 300,000 tested, 1.8% active | Marburg virus pseudotyped entry inhibition, cell reporter | Potency, µM (titrated, usually from 37.8 µM), for the others: at the highest dose activity change, negative = inhibition, hits mostly inhibitors; calls by dose curve; tested in HEK293 cells; further: potency means the concentration at half of the fitted maximal effect
FMDV inh = foot and mouth disease virus antiviral activity; FMDV antiviral cell-based qHTS; Potency, µM (series often up to 57.9 µM), inactives show at the top dose activity change, negative = inhibition, actives largely listed as inhibitors; 410,000 tested, 1.2% active; AID 1159524; calls by dose curve; tested in HEK293T cells; further: read-out not given here; potency means the concentration at half of the fitted maximal effect; nearly all actives have a fitted effect of over 45% in size
Lassa entry inh = Lassa virus entry inhibition; Lassa virus pseudotype entry inhibition, cell reporter; Potency, µM (top dose mostly 37.9 µM), inactives show at the top dose activity change, negative = inhibition, most hits filed as inhibitors; 300,000 tested, 1.2% active; AID 540256; calls by dose curve; tested in HEK293 cells; further: potency means the concentration at half of the fitted maximal effect; nearly all actives have a fitted effect of over 50% in size
HCMV inh = blocks human cytomegalovirus replication. HFF cells, HCMV-luciferase reporter, 72 h; active compounds read low. AID 1259415. 410,000 tested, 4.5% active. activity change, negative = inhibition, % at 57.5 µM; in the data active means activity change below about -60%; inconclusive means no clear call, values can overlap the other calls; inactive means above about -39%
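Cell-based, HFFs, 1000 cells/well, 16 h 37C; cpds in DMSO + HCMV-luc, MOI 1 PFU/cell; 72 h 37C; OneGlo luminescence after 5 min RT; norm. to buffer vs Salinomycin 10uM.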
Numbers without * were called inactive; ? = inconclusive; . = not tested or not shown; + = active, no number; [ ] = another dose, or the depositor's remark. Only some compounds are listed: those with a hit (about 6.2% of all), similar ones and a draw of the others. On the % scale 0 is the no-effect control and ±100 the full control effect.

SMILES | Marburg entry inh | FMDV inh | Lassa entry inh | HCMV inh
COc1ccccc1NS(=O)(=O)c1cccc(NC(=O)NC2CCCCC2)c1 | ? | -16% | ? | -76*
COc1ccc(N(CC(=O)Nc2cccc(Cl)c2C)S(=O)(=O)c2c(C)nn(C)c2C)cc1 | -13%[46.1 µM] | -18% | -12%[46.1 µM] | -14
CC(C)(C)Cn1nc(-c2ccc(Cl)cc2)c2c(N)ncnc21 | . | -21% | . | .
CCN(CC)C(=O)CSc1nc2c(sc(=S)n2-c2ccccc2)c(=O)n1-c1ccccc1OC | ? | -8% | ? | ?
COc1ccc(OC)c(C2=Nn3c(nnc3-c3cc(OC)c(OC)c(OC)c3)SC2)c1 | ? | -22% | -25%[14.3 µM] | 37
CS(=O)(=O)c1ccc(C(=O)OCc2nnc(-c3ccccc3)o2)cc1[N+](=O)[O-] | 3.2µM* | 0% | ? | 8
O=S(=O)(NCc1cccnc1)c1ccc2ccccc2c1 | -19%[46.1 µM] | 22% | -6%[46.1 µM] | -63*
CCn1cc(CN(C)C(=O)CSc2nc(-c3ccco3)cc(C(F)(F)F)n2)c(C)n1 | ? | 20µM* | -24% | -23
CCOC(=O)C1CSCCS(=O)(=O)N1Cc1cc(F)ccc1Br (configuration not stated) | ? | . | . | -24
Cc1ccc(S(=O)(=O)c2ccc([N+](=O)[O-])o2)cc1 | 7.9µM* | 18µM* | ? | -28
C=CCOC(=O)C1=C(C)OC(N)=C(C#N)[C@H]1c1ccoc1 | 6% | . | . | .
CC(C)c1ccc(NC(=O)C2(C)Cc3c(-c4cccc(C(N)=O)c4)ccnc3O2)cc1 (configuration not stated) | . | -15% | . | 18
O=C(Nc1ccccc1SCC1CSc2nc3ccccc3c(=O)n21)c1ccccc1 (configuration not stated) | ? | -9% | ? | -70*
Cc1ccc(S(=O)(=O)N2C=CC(=O)CC2c2cccs2)cc1 (configuration not stated) | . | . | . | 40
COc1ccc(-n2c(C)c(C(C)=O)c3cc(O)ccc32)cc1 | -9% | -18% | . | -65*
O=C(Nc1ccccn1)NC1CCS(=O)(=O)C1 (configuration not stated) | -16% | -19% | ? | -103*
C=CCNC(=S)/N=c1\sccn1C | -2% | 25% | ? | 27
CCc1ccc(NC(=O)C2CCN(S(=O)(=O)c3cnc[nH]3)CC2)cc1 | . | -27% | . | +
Cc1cc(N=Cc2c(O)n(-c3ccc4c(c3)OCO4)c(=O)c3ccccc23)ccn1 | ? | 16% | ? | -92*
COc1ccccc1C(=O)Nc1ccc(N2CCN(C(C)=O)CC2)cc1 | ? | -3% | 16%[46.1 µM] | ?
NCCc1nnc(SCc2ccc(Cl)cc2)o1 | -3%[46.1 µM] | 0% | 18%[46.1 µM] | -3
c1ccc2c(c1)OCC(CNc1ncnc3sccc13)O2 (configuration not stated) | ? | ? | -31% | -63*
O=C(NCc1cccc(F)c1)c1ccc(CS(=O)c2ccccc2Cl)o1 (configuration not stated) | . | -14% | -5%[46.1 µM] | -9
Clc1cccc(Nc2ncnc3ccc(Br)cc23)c1 | ? | . | -24% | -62*
CC(C)NC(=O)N1[C@H](c2cccs2)[C@@H](C)C(=O)[C@@H](C)[C@@H]1c1cccs1 | 5%[46.1 µM] | -5% | 29%[46.1 µM] | -8
SMILES | Marburg entry inh | FMDV inh | Lassa entry inh | HCMV inh
CCOC(=O)c1c(NC(=O)CSc2nnnn2C)sc(C)c1-c1ccc(C)cc1 | 23µM* | ? | ? | ?
CCCCc1ccc(NC(=O)c2ccc3c(c2)CCN3S(=O)(=O)CC)cc1 | 1%[46.1 µM] | -6% | ? | -64*
Clc1cccc(Cl)c1Cn1cnc2c(N3CCCCCC3)ncnc21 | 4.6µM* | . | 7.3µM* | -81*
Cc1ccc(/C(N)=N/OC(=O)N2CCOCC2)cc1 | 15µM* | . | ? | -85*
O=C(NCC1Cc2cc(F)cc(-c3cccnc3)c2O1)c1cnn(-c2ccccc2)c1 (configuration not stated) | . | -2% | . | .
COC(=O)C1C(=O)C(C(=O)/C=C/c2ccco2)C(=O)CC1(C)C (configuration not stated) | . | -13% | . | .
CC(C)(C)NC(=S)N/N=C/c1cccnc1 | 6%[46.1 µM] | 6% | ? | -65*
Cc1cc(C)n(CCc2nc(-c3ccc(-c4ccccc4)cc3)cs2)n1 | 11%[46.1 µM] | 4% | 13%[46.1 µM] | -65*
Cc1ccc(S(=O)(=O)CCC(=O)N2CCN(c3ccc(Cl)cc3)CC2)cc1 | -12% | ? | -27% | -70*
COC(=O)c1c(NC(=O)Cc2coc3cc(C)cc(C)c23)sc2c1CCC2 | 4%[46.1 µM] | -4% | 1%[46.1 µM] | -5
